Data on 40 molecules can be found in PubChem BioAssay (Tox21).

Inconclusive results are not listed. Unmarked numbers belong to inactive results. Calls follow the shape of the dose curve; as a rule, active = well fitted cell-killing curve with a large enough effect in the repeat runs; inconclusive = weak or mixed curves, or effect the other way; inactive = no such curve, though single readings can be large or run the other way.
% is scaled to controls: 0 for no effect and ±100 for the full control effect.

This assay is described as follows: qHTS assay to identify small molecule antagonists of the glucocorticoid receptor (GR) signaling pathway - cell viability counter screen (AID 720693). Also: nearly all actives have a fitted effect of over 55% in size. As to conditions: GR-bla HeLa viability, CellTiter-Glo luminescence, 18 h, with 5 nM dexamethasone present; series mostly up to 58.5 µM; viability change, negative = cytotoxic: at the top concentration. An excerpt: National Center for Advancing Translational Sciences [NCATS]
NIH Chemical Genomics Center [NCGC]
U.S. Environmental Protection Agency [EPA]
National Institutes of Environmental Health Sciences [NIEHS]
National Toxicology Program [NTP]
U.S. Food and Drug Administration [FDA]
The Glucocorticoid receptor (GR) is one of the members of the nuclear receptor family of ligand-dependent transcription factors. GR plays a critical role in carbohydrate, protein and lipid metabolisms and programmed cell death. CellSensor GR-bla HeLa cell line (Invitrogen) contains a beta-lactamase reporter gene under the control of the glucocorticoid response element stably integrated into HeLa cells, a cervical cancer cell line that expresses glucocorticoid receptor. The activation of the reporter gene under culture conditions can be detected by fluorescence intensity. This cell line has been used to screen the Tox21 10K compound library and to identify the compounds that inhibit the GR signaling. The cytotoxicity of the Tox21 compound library against the GR-bla HeLa cell line was tested in parallel by measuring the cell viability using CellTiter-Glo assay in the same wells.
Tox21 Assay Protocol Summary:
The GR-bla HeLa cells were dispensed at 1500 cells/5 ul/well in 1536-well black wall/clear bottom plates using a Multidrop Combi (ThermoFisher Scientific, Waltham, MA) dispenser. After the assay plates were incubated at a 37 C/5% CO2 incubator for 4 hours, 23 nL of compounds dissolved in DMSO, positive controls or DMSO only was transferred to the assay plate by a pintool station (Kalypsys, San Diego, CA), followed by addition of 1 uL of dexamethasone (5 nM, final concentration in the well). The plates were incubated at 37 C for 18 hours. After 1 uL of LiveBLAzerTM B/G FRET substrate was added using a Flying Reagent Dispenser (Aurora Discovery, San Diego, CA), the plates were incubated at room temperature (RT) for 2 hours, and fluorescence intensity was measured by an Envision plate reader (PerkinElmer, Shelton, CT). After measurement of bla assay, 3 ul CellTiter-Glo (Promega, Madison, WI) was added to measure the cytotoxicity and the plates were then incubated at RT for 30 min. The luminescence was measured using a ViewLux (Perkin Elmer) plate reader.
For orientation: Quantitative high-throughput screening tests each substance at several concentrations.
On to `O=C1CCN(c2ccccc2)N1`, for which the “viability change, negative = cytotoxic” value is -16.8% [at 78.9 µM].

`CCOC(=O)C1CC(=O)C(=C(O)C2CC2)C(=O)C1` (stereo not given): the “viability change, negative = cytotoxic” value was 12.4%.

On to `CC(C)CCCCCCc1ccc(OCCOCCO)cc1`, for which the “viability change, negative = cytotoxic” value is -10.1% [at 78.9 µM].

For `CC(C)CC(=O)OCc1ccccc1`, the “viability change, negative = cytotoxic” value was -4.79%.

`Cc1ccsc1C(=CCCN1CCC[C@@H](C(=O)O)C1)c1sccc1C`: the “viability change, negative = cytotoxic” value is -0.865%.

As for `CC(=O)Oc1cc(C(C)C)c(OCCN(C)C)cc1C`, the “viability change, negative = cytotoxic” value was 6.35% [at 27 µM].

`CCOc1ccccc1N`: the “viability change, negative = cytotoxic” value was 2.73%.

For `Cc1cc(NS(=O)(=O)c2ccc(N)cc2)nc(C)n1`, the “viability change, negative = cytotoxic” value was -14.6%.

Turning to `COC(=O)C(C)O` (stereo not given), the “viability change, negative = cytotoxic” value was 17.7% [at 78.9 µM].

Regarding `C[C@@H](N)C(=O)O`, the “viability change, negative = cytotoxic” value was 6.27%.

`CN(C)CC[C@@H](c1ccc(Cl)cc1)c1ccccn1`: the “viability change, negative = cytotoxic” value is 2.3%.

Regarding `c1ccc(CN(CC2=NCCN2)c2ccccc2)cc1`, the “viability change, negative = cytotoxic” value is -2.54%.

`CC(C)(C)c1cccc(O)c1`: the “viability change, negative = cytotoxic” value was 5.74%.

Turning to `Cc1nnc(SCC2=C(C(=O)O)N3C(=O)[C@@H](NC(=O)Cn4cnnn4)[C@H]3SC2)s1`, the “viability change, negative = cytotoxic” value was 7.91%.

In the case of `CCOC(=O)C(Br)c1ccccc1` (stereo not given), the “viability change, negative = cytotoxic” value is -2.12%.

`O=C1CCCCCCCCCCC(=O)OCCO1`: the “viability change, negative = cytotoxic” value was 22.4%.

Turning to `C=C(C)C(=O)OCCOP(=O)(O)O`, the “viability change, negative = cytotoxic” value is -7.77% [at 78.9 µM].

Take `CN1C(=O)CC(c2ccccc2)C1=O` (stereo not given): the “viability change, negative = cytotoxic” value was -11.3%.

For the molecule `Cc1cc2c(s1)Nc1ccccc1N=C2N1CCN(C)CC1`, the “viability change, negative = cytotoxic” value was -1.93%.

Consider `CN(CC1(C)CCCO1)S(=O)(=O)c1ccc(Cl)c(S(N)(=O)=O)c1` (stereo not given), for which the “viability change, negative = cytotoxic” value was -0.299%.

As for `CC(CNC1CCCCC1)OC(=O)c1ccccc1` (stereo not given), the “viability change, negative = cytotoxic” value was -0.289% [at 27 µM].

As for `CC(=O)N(CC(O)CN(C(C)=O)c1c(I)c(C(=O)NCC(O)CO)c(I)c(C(=O)NCC(O)CO)c1I)c1c(I)c(C(=O)NCC(O)CO)c(I)c(C(=O)NCC(O)CO)c1I` (stereo not given), the “viability change, negative = cytotoxic” value was 5.18% [at 27 µM].

Turning to `CCCCCCCOC(=O)CCC`, the “viability change, negative = cytotoxic” value is 20.5%.

`CC(=O)OC(C)OC(C)=O`: the “viability change, negative = cytotoxic” value was -2.53% [at 78.9 µM].

On to `CCCCCCC`, for which the “viability change, negative = cytotoxic” value is -0.464% [at 78.9 µM].

Regarding `O=C1C=CC(=O)O1`, the “viability change, negative = cytotoxic” value was 3.97% [at 78.9 µM].

With `O=C1CCC(C2CCCCC2)CC1`, the “viability change, negative = cytotoxic” value is 20.8%.

As to `CC(=O)OC1C2(C)CCC(C2)C1(C)C` (stereo not given), the “viability change, negative = cytotoxic” value was 3.16%.

As for `CCCCN1C[C@H](O)[C@@H](O)[C@H](O)[C@H]1CO`, the “viability change, negative = cytotoxic” value was 23.7%.

As to `NCCCN1CCN(CCCN)CC1`, the “viability change, negative = cytotoxic” value is -6.08%.

`CC(C)(C)C1CCCCC1=O` (stereo not given): the “viability change, negative = cytotoxic” value was -0.348%.

For the molecule `CCCCNCCCC`, the “viability change, negative = cytotoxic” value is -1.51%.

Turning to `Cc1nc(-c2ccccn2)ncc1C(=O)Nn1cc(C)c2cc(F)ccc21`, the “viability change, negative = cytotoxic” value was -8.15%.

Regarding `CN1CCN(C2=Nc3ccccc3Oc3ccc(Cl)cc32)CC1`, the “viability change, negative = cytotoxic” value was 1.3% [at 27 µM].

Consider `O=C(O[C@@H](C(=O)O)[C@@H](OC(=O)c1ccccc1)C(=O)O)c1ccccc1`, for which the “viability change, negative = cytotoxic” value is -1.04% [at 78.9 µM].

In the case of `CCOc1ccc2nc(N)sc2c1`, the “viability change, negative = cytotoxic” value was 6.11%.

Consider `Cc1c[nH]c(=S)[nH]c1=O`, for which the “viability change, negative = cytotoxic” value was 6.78%.

In the case of `CC/C=C\CCOC(=O)C(C)C`, the “viability change, negative = cytotoxic” value was 2.87%.

For the molecule `O=S(=O)(O)C(F)(F)F`, the “viability change, negative = cytotoxic” value was 0.0166%.

For `OCCN(CCO)CCN(CCO)CCO`, the “viability change, negative = cytotoxic” value was -7.78%.
